Out of some 5,500 compounds screened, about 2,000 (36%) were called active. Another 18% or so got no clear call; they are omitted. Rule as the data show it: active = normalized growth mostly below about 0.91 (no sharp cut-off); inconclusive = no clear call, values can overlap the other calls; inactive = mostly above about 0.92. This is one part of the list.
Test: chemical genetic growth profiling, strain panel (AID 1159580);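 also: tested at 20 µM; growth read once vehicle control cultures reached saturation at 30 °C; 1 = growth at the plate median or of vehicle wells; lower values mean less growth of the strain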
Conditions: S. cerevisiae deletion strains, growth OD
[1] = locus YAL013W, strain DEP1, active compounds read low
[2] = locus YAL040C, strain CLN3, active compounds read low
[3] = locus YCL061C, strain MRC1 (second series), active compounds read low
[4] = locus YDR363W, strain ESC2, active compounds read low
[5] = locus YER002W, strain NOP16, active compounds read low
[6] = locus YGR078C, strain PAC10, active compounds read low
[7] = locus YMR263W, strain SAP30, active compounds read low
[8] = locus YMR307W, strain GAS1, active compounds read low
[9] = locus YNL175C, strain NOP13, active compounds read low
[10] = locus YNL197C, strain WHI3, active compounds read low
[11] = locus YNL224C, strain SQS1, active compounds read low
[12] = locus YOR083W, strain WHI5 (second series), active compounds read low

Measured: normalized growth

Cc1ccccc1N1CCN(S(=O)(=O)C[C@]23CCC(CC2NC(=O)[C@@H](N)CCS(C)(=O)=O)C3(C)C)CC1 (stereo partly specified)
inactive: [1] 0.995 | [2] 1.01 | [3] 1 | [4] 1 | [5] 1.04 | [6] 0.999 | locus YGR229C, strain SMI1, active compounds read low 1 | [7] 0.995 | [8] 0.99 | [9] 1.01 | [10] 1.01 | [11] 1.01 | locus YNL322C, strain KRE1, active compounds read low 0.99 | [12] 1.04

CCCN(CCC)C1Cc2cc(OC)c(OC)cc2C1
inactive: [1] 0.961 | [2] 1.05 | [3] 0.988 | [4] 0.974 | [5] 1.04 | [7] 0.985 | [8] 0.995 | [9] 1.02 | [10] 0.983 | [11] 0.994 | [12] 0.995

Clc1ccc(C(c2ccc(Cl)cc2)n2cc[n+](CC(OCc3ccc(Cl)cc3Cl)c3ccc(Cl)cc3Cl)c2)cc1 (stereo unspecified)
active: [2] 0.071 | [3] 0.0506 | [4] 0.0687 | [6] 0.0555 | locus YJR075W, strain HOC1, active compounds read low 0.0686 | [8] 0.0652 | [9] 0.0668 | [10] 0.0718 | [11] 0.0691 | [12] 0.0706
inactive: [5] 1.01

Clc1ccc(C(Cn2ccnc2)OCc2ccsc2Cl)c(Cl)c1 (stereo unspecified)
active: locus YAL021C, strain ccr4, active compounds read low 0.0615 | locus YAL026C, strain drs2, active compounds read low 0.0595 | locus YAL030W, strain snc1, active compounds read low 0.058 | locus YBL061C, strain skt5, active compounds read low 0.0605 | locus YBR009C, strain hhf1, active compounds read low 0.0623 | locus YBR023C, strain chs3, active compounds read low 0.0625 | locus YBR171W, strain sec66, active compounds read low 0.077 | locus YBR231C, strain swc5, active compounds read low 0.0613 | locus YBR279W, strain paf1, active compounds read low 0.0605 | locus YCL011C, strain gbp2, active compounds read low 0.0554 | locus YCL016C, strain dcc1, active compounds read low 0.0612 | locus YCL061C, strain MRC1, active compounds read low 0.0623 | locus YCL069W, strain vba3, active compounds read low 0.0601 | locus YCR088W, strain abp1, active compounds read low 0.0619 | locus YDL005C, strain med2, active compounds read low 0.0727 | locus YDL040C, strain nat1, active compounds read low 0.0591 | locus YDR001C, strain nth1, active compounds read low 0.0593 | locus YDR069C, strain doa4, active compounds read low 0.0605 | locus YDR137W, strain rgp1, active compounds read low 0.0897 | locus YDR159W, strain sac3, active compounds read low 0.0897 | locus YDR195W, strain ref2 0.109 | locus YDR297W, strain sur2, active compounds read low 0.0576 | locus YDR334W, strain swr1, active compounds read low 0.0622 | locus YDR335W, strain msn5, active compounds read low 0.0604 | locus YDR392W, strain spt3, active compounds read low 0.0929 | locus YEL003W, strain gim4, active compounds read low 0.0528 | locus YEL037C, strain rad23, active compounds read low 0.0589 | locus YEL061C, strain CIN8 (second series), active compounds read low 0.0607 | locus YER015W, strain faa2, active compounds read low 0.0602 | locus YER016W, strain bim1, active compounds read low 0.0611 | locus YER111C, strain swi4, active compounds read low 0.0729 | locus YER155C, strain BEM2 (second series), active compounds read low 0.0863 | locus YFR010W, strain ubp6, active compounds read low 0.0638 | locus YGL167C, strain pmr1, active compounds read low 0.0775 | locus YGL173C, strain kem1, active compounds read low 0.0679 | locus YGL227W, strain vid30, active compounds read low 0.0627 | locus YGL240W, strain doc1, active compounds read low 0.0751 | locus YGL253W, strain hxk2, active compounds read low 0.0532 | locus YHR013C, strain ard1, active compounds read low 0.116 | locus YHR027C, strain rpn1, active compounds read low 0.0631 | locus YHR030C, strain SLT2, active compounds read low 0.1 | locus YHR079C, strain IRE1, active compounds read low 0.111 | locus YHR142W, strain chs7, active compounds read low 0.0682 | locus YJL092W, strain hpr5, active compounds read low 0.058 | locus YJL095W, strain BCK1 (second series), active compounds read low 0.0564 | locus YJL095W, strain BCK1, active compounds read low 0.131 | locus YJL115W, strain asf1, active compounds read low 0.0715 | locus YJL129C, strain trk1, active compounds read low 0.0844 | locus YJL154C, strain vps35, active compounds read low 0.0606 | locus YJL164C, strain tpk1, active compounds read low 0.0589 | locus YJL166W, strain qcr8, active compounds read low 0.0614 | locus YJL187C, strain SWE1, active compounds read low 0.058 | locus YJR066W, strain TOR1, active compounds read low -0.00364 | locus YKL160W, strain elf1, active compounds read low 0.0664 | locus YKR026C, strain gcn3, active compounds read low 0.0641 | locus YKR091W, strain srl3, active compounds read low 0.0588 | locus YLL001W, strain dnm1, active compounds read low 0.0592 | locus YLL026W, active compounds read low 0.0585 | locus YLL041C, strain sdh2, active compounds read low 0.0592 | locus YLR027C, strain aat2, active compounds read low 0.0566 | locus YLR113W, strain HOG1, active compounds read low 0.175 | locus YLR221C, strain rsa3, active compounds read low 0.0562 | locus YLR258W, strain gsy2, active compounds read low 0.0592 | locus YLR262C, strain YPT6 (second series), active compounds read low 0.0854 | locus YLR320W, strain mms22, active compounds read low 0.083 | locus YLR342W, strain FKS1, active compounds read low 0.063 | locus YLR357W, strain rsc2, active compounds read low 0.114 | locus YLR370C, strain arc18, active compounds read low 0.0594 | locus YLR384C, strain iki3, active compounds read low 0.0608 | locus YML120C, strain ndi1, active compounds read low 0.0591 | locus YMR058W, strain fet3, active compounds read low 0.0582 | locus YMR125W, strain sto1, active compounds read low 0.0724 | locus YMR129W, active compounds read low 0.057 | locus YMR205C, strain PFK2, active compounds read low 0.0885 | locus YMR231W, strain pep5, active compounds read low 0.0835 | locus YNL071W, strain lat1, active compounds read low 0.0601 | locus YNL183C, strain NPR1, active compounds read low -4.4e-05 | locus YNL209W, strain ssb2, active compounds read low 0.0596 | locus YNL248C, strain rpa49, active compounds read low 0.0715 | locus YNL322C, strain KRE1 (second series), active compounds read low 0.0708 | locus YNR049C, strain mso1, active compounds read low 0.0574 | locus YOR001W, strain rrp6, active compounds read low 0.0652 | locus YOR070C, strain gyp1, active compounds read low 0.0829 | locus YOR080W, strain dia2, active compounds read low 0.0656 | locus YOR083W, strain WHI5, active compounds read low 0.0618 | locus YOR106W, strain vam3, active compounds read low 0.0631 | locus YOR231W, strain MKK1, active compounds read low 0.107 | locus YOR265W, strain rbl2, active compounds read low 0.0575 | locus YOR270C, strain vph1, active compounds read low 0.0903 | locus YOR290C, strain snf2, active compounds read low 0.074 | locus YPL051W, strain arl3, active compounds read low 0.0604 | locus YPL078C, strain atp4, active compounds read low 0.0629 | locus YPL106C, strain sse1, active compounds read low 0.0945 | locus YPL240C, strain hsp82, active compounds read low 0.0568 | locus YPL256C, strain CLN2, active compounds read low 0.133

From PubChem BioAssay AID1159580 (chemical genetic matrix, 2015)
